Assay outcomes from PubChem BioAssay.
DT40 TDP1 no CPT = qHTS for Inhibitors of human tyrosyl-DNA phosphodiesterase 1 (TDP1): qHTS in cells in absence of CPT; DT40 Tdp1-/- hTDP1 cells, no CPT, ATP luminescence, 48 h; Potency, µM (doses to about 46.2 µM), without a hit: at the top dose activity change, negative = growth inhibition, most hits filed as inhibitors; 420,000 compounds, 15% hits; note: nearly all actives have a fitted effect of over 55% in size
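Growth kinetics read by CellTiter-Glo luminescence after ≥48 hr at 37 °C. Cells: DT40 Tdp1-/- stably carrying human TDP1, 400 per well, compound exposure in the absence of CPT (DMSO vehicle).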
VP16 counter = VP16 counterscreen qHTS for inhibitors of ROR gamma transcriptional activity | Drosophila S2 Gal4-VP16 UAS-luciferase, luminescence, 20 h | Potency, µM (highest dose often 53.6 µM), for the others: at the top dose activity, negative = inhibition, most hits filed as inhibitors | 310,000 compounds, 3.5% hits;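 note: Gal4-VP16 expression switched on by copper sulfate through the metallothionein promoter; nearly all actives have a fitted effect of over 50% in size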
TDP1 cell CPT = qHTS for Inhibitors of human tyrosyl-DNA phosphodiesterase 1 (TDP1): qHTS in cells in presence of CPT; chicken DT40 Tdp1-/-;hTDP1 cells + 20 nM CPT, ATP luminescence, 48 h; Potency, µM (doses to about 46.2 µM), inactives show top-dose activity change, negative = growth inhibition, hits mostly inhibitors; 420,000 compounds, 12% hits; AID 686979, 2013; note: nearly all actives have a fitted effect of over 55% in size
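Chicken DT40 Tdp1-/- cells complemented with human TDP1, 400 cells/well, exposed to compounds plus 20 nM camptothecin for at least 48 h at 37 C; viability read as ATP content by CellTiter-Glo luminescence.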
TDP1 block = qHTS Assay for Inhibitors of Tyrosyl-DNA Phosphodiesterase (TDP1). recombinant TDP1, AlphaScreen DNA substrate cleavage. Potency, µM (titrated, usually from 130 µM), for inactives: at the top dose activity change, negative = inhibition, actives largely listed as inhibitors. 350,000 compounds, 0.28% hits. AID 485290, 2010; note: nearly all actives have a fitted effect of over 40% in size
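Recombinant E. coli-expressed Tdp1 (1 nM) preincubated with compound 15 min at RT, then 5'-biotin/3'-phosphotyrosine-FITC DNA substrate (15 nM) added for 5 min. AlphaScreen beads (10 ug/ml) added, 10 min RT; tyrosine-FITC cleavage read as signal loss.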
RORgamma inh = qHTS for inhibitors of ROR gamma transcriptional activity; Drosophila S2 Gal4-RORgamma UAS-luciferase reporter, 20 h; Potency, µM (doses to about 53.6 µM), without a hit: top-dose activity change, negative = inhibition, hits mostly inhibitors; 310,000 compounds, 5.4% hits; AID 2551, 2010; note: nearly all actives have a fitted effect of over 60% in size
Target sequence (P51450 whole entry, looked up, the tested form may be a part): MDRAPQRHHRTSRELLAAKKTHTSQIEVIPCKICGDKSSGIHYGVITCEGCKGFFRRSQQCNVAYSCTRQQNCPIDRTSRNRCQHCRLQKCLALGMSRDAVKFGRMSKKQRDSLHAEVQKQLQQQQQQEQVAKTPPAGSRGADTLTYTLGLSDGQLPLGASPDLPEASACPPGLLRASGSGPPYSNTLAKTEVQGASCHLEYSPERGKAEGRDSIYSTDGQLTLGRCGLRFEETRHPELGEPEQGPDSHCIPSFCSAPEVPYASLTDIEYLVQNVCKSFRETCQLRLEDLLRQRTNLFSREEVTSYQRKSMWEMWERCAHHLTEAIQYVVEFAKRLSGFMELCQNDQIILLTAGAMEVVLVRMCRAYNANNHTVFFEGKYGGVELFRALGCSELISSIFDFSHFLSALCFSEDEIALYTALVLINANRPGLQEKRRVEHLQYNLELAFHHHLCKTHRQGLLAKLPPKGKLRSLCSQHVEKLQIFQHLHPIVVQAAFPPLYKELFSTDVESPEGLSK
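Read-out: Photinus luciferase luminescence; inhibitors lower reporter signal. Insect Schneider cells with Gal4-ROR gamma fusion under metallothionein promoter, UAS reporter; 700 uM final copper sulfate induction, 20 hr, ambient temperature.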
* marks the source's active call; other numbers are inactive results; ! = repeats disagree; [ ] = dose if it differs, or a comment. Rows were chosen to be rich in hits. Some 19% of all compounds tested hit in one or more screens of this group. Calls come from the whole dose curve; as a rule, active = well fitted curve in the direction sought with a large enough effect; inconclusive = small, poorly fitted or top-dose-only effect, or another doubt; inactive = no such curve, though single readings can be large; an effect the other way counts as inactive or inconclusive. % is set by controls: 0 for no effect and ±100 for the full control effect; potency is the fitted concentration of half-maximal effect.

How did C=CCn1c(O)c(C=NCCN(C)C)c(=O)[nH]c1=O do in these assays?
DT40 TDP1 no CPT: 4%; VP16 counter: -7%; TDP1 cell CPT: -4%; TDP1 block: 1%; RORgamma inh: -2%

What do the screens show for `O=[N+]([O-])c1ccc(N2CCNCC2)cc1NC1CC1`?
VP16 counter: 0%; TDP1 block: 3%; RORgamma inh: 3%

Results for COC(=O)C1=C(c2ccccc2OCc2ccccc2)C[C@@H]2CC[C@H]1N2C(=O)NCc1ccc(C(F)(F)F)cc1 ?
DT40 TDP1 no CPT: inconclusive; TDP1 cell CPT: inconclusive; TDP1 block: 0%

How did CCOC(=O)C1CCN(/C=C2/C(=O)NC(=S)N(c3cccc(OC)c3)C2=O)CC1 do in these assays?
DT40 TDP1 no CPT: 0%; VP16 counter: -7%; TDP1 cell CPT: -3%; TDP1 block: 1%; RORgamma inh: -19%

What do the screens show for `CC(c1ccccc1)n1cncc1C(=O)N1CCCC1=O` (centres undefined)?
DT40 TDP1 no CPT: 1%; VP16 counter: 0%; TDP1 cell CPT: inconclusive; TDP1 block: 1%; RORgamma inh: -19%

What do the screens show for `O=C(NC(=S)N1CC1)c1ccccc1`?
DT40 TDP1 no CPT: inconclusive; TDP1 cell CPT: -4%

How did COC(=O)C1=C(c2ccccc2)C[C@@H]2CC[C@H]1N2C(=O)NC1CC1 do in these assays?
TDP1 cell CPT: -12%

Results for Cc1cccc(Oc2nc3c(C)cccn3c(=O)c2/C=C(\C#N)c2nc3ccccc3s2)c1 ?
DT40 TDP1 no CPT: 18µM*; TDP1 cell CPT: inconclusive; TDP1 block: -11%

What do the screens show for `CC1NCCC2(O)CCCCC12` (centres undefined)?
DT40 TDP1 no CPT: -18%; VP16 counter: -20%; TDP1 cell CPT: 4%; TDP1 block: 3%; RORgamma inh: -1%

What do the screens show for `C[C@]12CCC3C(CCC4=CC(O)CC[C@@]43/C=N/O)C1(O)CCC2C1=CC(=O)OC1` (some centres undefined)?
DT40 TDP1 no CPT: inconclusive; VP16 counter: -19%; TDP1 cell CPT: 4%; RORgamma inh: -1%

How did O=[N+]([O-])c1ccc(S(=O)(=O)N2CCn3cccc3C2c2ccccc2F)cc1 (centres undefined) do in these assays?
DT40 TDP1 no CPT: 16µM*; TDP1 cell CPT: inconclusive; TDP1 block: 13%

Results for C=CC(=C)C ?
VP16 counter: -8%; TDP1 block: 12%; RORgamma inh: 25%

Results for COC(=O)C1=C(c2ccc(OC(F)(F)F)cc2)C[C@@H]2CC[C@H]1N2C(=O)NCCO ?
DT40 TDP1 no CPT: -26%; TDP1 cell CPT: -13%; TDP1 block: 0%

How did CCCCCCn1c(O)c(C=NC2CCN(Cc3ccccc3)CC2)c(=O)[nH]c1=O do in these assays?
DT40 TDP1 no CPT: 10µM*; VP16 counter: -3%; TDP1 cell CPT: 21µM*; TDP1 block: 1%; RORgamma inh: -4%

Results for C=CCn1c(O)c(C(C)=NCc2cc(OC)cc(OC)c2)c(=O)[nH]c1=O ?
DT40 TDP1 no CPT: 1.6µM*; VP16 counter: -7%; TDP1 cell CPT: 4.1µM*; TDP1 block: 4%; RORgamma inh: 24%

Results for O=[N+]([O-])c1ccc(N2CCCC(C(F)(F)F)C2)c2ccncc12 (centres undefined) ?
DT40 TDP1 no CPT: 9.2µM*; VP16 counter: inconclusive; TDP1 cell CPT: 13µM*; TDP1 block: 14%; RORgamma inh: inconclusive

Results for CC(C)OP(=O)(OC(C)C)C(Nc1ccccc1)c1cccc2c1OCO2 (centres undefined) ?
DT40 TDP1 no CPT: inconclusive; VP16 counter: -2%; TDP1 cell CPT: inconclusive; TDP1 block: -2%; RORgamma inh: 10%

Results for COc1ccc(CCNC(=O)c2c(N)n(CCN3CCOCC3)c3nc4ccccc4nc23)cc1 ?
DT40 TDP1 no CPT: 18µM*; VP16 counter: inconclusive; TDP1 cell CPT: 21µM*; TDP1 block: -3%; RORgamma inh: inconclusive

Results for COC(=O)c1ccc(CN2CCN(Cc3ccccc3)CC2)cc1 ?
DT40 TDP1 no CPT: -13%; VP16 counter: 0%; TDP1 cell CPT: -13%; TDP1 block: -1%; RORgamma inh: -14%

How did O=c1[nH]c(=O)n(CCC2=CCCCC2)c(O)c1C=NC1CCN(Cc2ccccc2)CC1 do in these assays?
DT40 TDP1 no CPT: 16µM*; VP16 counter: 2%; TDP1 cell CPT: 15µM*; TDP1 block: -1%; RORgamma inh: 13%

Results for O=[N+]([O-])c1cc2c(cc1CNCCc1ccc3c(c1)OCO3)OCO2 ?
DT40 TDP1 no CPT: inconclusive; VP16 counter: 12%; TDP1 cell CPT: inconclusive; TDP1 block: 1%; RORgamma inh: -9%[10 µM]

What do the screens show for `CC(=O)OCC12CC(OC(=O)CC(C)C)C(C)=CC1OC1C(O)C(OC(C)=O)C2(C)C12CO2` (centres undefined)?
DT40 TDP1 no CPT: 0.023µM*; TDP1 cell CPT: 0.023µM*

Results for O=[N+]([O-])c1ccc(C(c2ccc([N+](=O)[O-])cc2)c2ccc([N+](=O)[O-])cc2)cc1 ?
DT40 TDP1 no CPT: 12µM*; TDP1 cell CPT: 7.3µM*

Results for N#Cc1cc(NC(=O)c2ccc(Cl)cc2)ccc1Sc1ccccc1 ?
DT40 TDP1 no CPT: 16µM*; TDP1 cell CPT: 21µM*

Results for O=C(OCC(=O)c1ccc([N+](=O)[O-])cc1)/C(=C/c1ccc(Cl)cc1)NC(=O)c1ccccc1 ?
DT40 TDP1 no CPT: 23µM*; VP16 counter: -9%; TDP1 cell CPT: 16µM*; TDP1 block: 5%; RORgamma inh: 40%

How did CCOC(=O)C1CCN(C=C2C(=O)N(C)C(=S)N(C)C2=O)CC1 do in these assays?
DT40 TDP1 no CPT: -28%; VP16 counter: 0%; TDP1 cell CPT: -6%; TDP1 block: -11%; RORgamma inh: -2%

How did Cc1ccc(C)c(S(=O)(=O)Nc2ccc3c(c2)CCCN3C(=O)c2cccs2)c1 do in these assays?
DT40 TDP1 no CPT: 18µM*; TDP1 cell CPT: 16µM*; TDP1 block: 1%

How did CSc1ncc(CN2CCCC(C(=O)c3cccc(Cl)c3)C2)cn1 (centres undefined) do in these assays?
DT40 TDP1 no CPT: inconclusive; VP16 counter: -5%; TDP1 cell CPT: 21µM*; TDP1 block: 5%; RORgamma inh: 41%
